Only a selection was taken, and hits are over-represented in it overall.
GIRK2 activator: Activators of human GIRK2-containing channels; P48051; HEK293 GIRK2/NPY4 cells, thallium flux fluorescence; activation (% efficacy), % for hits at 37.5 µM; 34,000 tested, under 10 active;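 active means primary screen hit, no activity in plain HEK293 cells, and in GIRK2-only cells above 5% efficacy rising with concentration; inactive means the rest, including fluorescent compounds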;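 further: efficacy is normalized control-subtracted fluorescence 15 s after thallium addition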
Target sequence (P48051 whole entry, looked up): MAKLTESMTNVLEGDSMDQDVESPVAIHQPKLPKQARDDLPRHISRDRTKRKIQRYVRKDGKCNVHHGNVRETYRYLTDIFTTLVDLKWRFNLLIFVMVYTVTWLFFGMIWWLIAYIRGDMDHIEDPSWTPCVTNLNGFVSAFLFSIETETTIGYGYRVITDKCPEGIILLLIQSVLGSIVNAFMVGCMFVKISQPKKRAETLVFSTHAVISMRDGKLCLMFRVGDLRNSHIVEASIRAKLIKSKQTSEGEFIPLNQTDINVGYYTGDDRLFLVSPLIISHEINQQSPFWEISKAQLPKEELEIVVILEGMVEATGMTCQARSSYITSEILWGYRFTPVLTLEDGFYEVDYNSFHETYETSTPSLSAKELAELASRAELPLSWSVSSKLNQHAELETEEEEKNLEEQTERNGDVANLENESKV
GluA2 TARP mod: GluA2-stargazin AMPA receptor complex modulation | O88602+P19491 | hit rate 3.5% among 40,000 | HEK293 GluA2+stargazin, membrane potential dye (FDSS), glutamate EC50; hits were called plate by plate, in both directions | calls only at 30 µM;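 active means any of four per-well response measures lying three or more SD from its plate-wide compound average, in either direction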
* hit, by the source's call; i = inactive; . = no result shown; + = active, no number; ! = not confirmed by another sample.

SMILES	GIRK2 activator	GluA2 TARP mod
O=C(Cc1cccs1)NCC1CCN(Cc2ccccc2)CC1	i	.
COc1cc(-c2c(NC(=O)c3ccco3)sc3ccccc3c2=O)cc(OC)c1OC	i	+
O=C(CSc1ccc(Cl)cc1)Nc1nnc(Cc2ccc(Cl)s2)o1	i	.
COc1ccc(C)c2sc(NC(=O)c3cc(C)no3)nc12	i	+
COC(=O)c1ccccc1NC(=O)CC1Nc2cccc3cccc(c23)NC1=O (stereo not given)	.	i
Cc1ccc(S(=O)(=O)NCc2cccnc2)c(C)c1N(C)S(=O)(=O)c1ccc(Cl)cc1	i	+
COc1ccc(CCC(=O)N2CCN(c3nccn3-c3cccc(Cl)c3)CC2)cc1	i	i
CCc1cccc2sc(N(CCN3CCOCC3)C(=O)c3ccc([N+](=O)[O-])cc3)nc12	i	i
O=C(CC(c1ccccc1)c1ccccc1)N1CCN(c2ncnc3c2nnn3-c2ccccc2)CC1	.	+
CC(C)(C)n1nc2c(c1-n1cccc1)CN(C(=O)Cn1c(=O)oc3ccccc31)C2	i	i
CS(=O)(=O)N1CCC(CNC(=O)C(=O)NCCC2=CCCCC2)CC1	i	i
Cc1cc(C)n(CCNC(=O)Cn2c(-c3cnccn3)nc3ccccc32)n1	i	i
COc1ccc(-c2ccc(C)c(NC(=O)c3cccc(OC)c3OC)c2)nn1	i	i
CC1CCCC(C)N1C(=O)c1cc2cccnc2n(Cc2ccccc2)c1=O (stereo not given)	i	i
CCOC(=O)c1c(NC(=O)c2cc(C)nn2C)sc2c1CCN(CC)C2	i	+
Cc1ccc(-c2cc(C(F)F)n3ncc(C(=O)n4c(C)nc5ccccc54)c3n2)cc1	.	i
O=S(=O)(Cc1cccc(F)c1)N1CCN(CC(F)(F)F)CC1	i	i
O=C(CCCn1nc(-c2ccco2)ccc1=O)Nc1cc(Cl)cc(Cl)c1	i	.
COc1ccc(OC)c(-c2ccc(=O)n(Cc3cccc([N+](=O)[O-])c3)n2)c1	i	+
COc1ccc(F)cc1S(=O)(=O)NCCn1nc(-c2cccs2)n(C)c1=O	i	i
COc1cccc(CNC(=O)c2nc(-c3cnccn3)no2)c1	i	i
COc1ccccc1C(=O)Nc1sc(SCC(N)=O)nc1-c1ccccc1	i	+
Cc1cc(N2CCOCC2)nc(N2CCN(C(=O)c3cnccn3)CC2)n1	i	+
Cc1cc(C)c2sc(NC(=O)c3ccnn3C)nc2c1	i	.
CCN(CC)S(=O)(=O)c1ccc(C(=O)Nc2nnc(-c3cc(C)n(C)n3)o2)cc1	i	+
SMILES	GIRK2 activator	GluA2 TARP mod
O=C(Nc1ccc(C(F)(F)F)cc1)c1ccc(S(=O)(=O)NCCc2ccccc2)o1	i	i
COc1ccccc1NC(=O)NCc1n[nH]c(=O)c2ccccc12	i	i
CCOc1ccc(S(=O)(=O)NC(C)C)c2ccccc12	.	i
O=C(NCC(O)(c1ccccc1)C(F)(F)F)c1ccc(Cl)c(Cl)c1 (stereo not given)	i	i
Cc1cc(F)ccc1S(=O)(=O)NCC1CCN(C2CCCC2)CC1	i	i
COc1ccc(S(=O)(=O)CCC(=O)N(CCN(C)C)c2nc3ccc([N+](=O)[O-])cc3s2)cc1	.	+
COc1ccc(S(=O)(=O)NCc2nnnn2-c2ccc(F)c(F)c2)cc1	.	i
COc1ccc(C(=O)Nc2nnc(-c3cc(C)nn3C)o2)cc1OC	i	.
O=C(NCC(O)(c1ccco1)C1CC1)NC1CCCCC1 (stereo not given)	i	+
O=C(NCCOc1ccc(-c2ccc(F)cc2)nn1)c1ccco1	i	i
O=S(=O)(Nc1ccc(N2CCCCS2(=O)=O)cc1)c1ccc(F)cc1F	.	i
CCOc1cn(-c2ccc(F)cc2)nc1C(=O)N1c2ccccc2CC1C (stereo not given)	i	+
COc1ccc2sc(=NC(=O)c3ccno3)n(CCSC)c2c1	i	+
O=C(Nc1cccc(N2CCCCC2=O)c1)c1cccc([N+](=O)[O-])c1	i	i
COc1ccc(F)cc1S(=O)(=O)NCC1COC2(CCCCC2)O1 (stereo not given)	i	i
O=C(Cc1csc(NC(=O)c2ccc[nH]c2=O)n1)NCCc1c[nH]c2ccccc12	i	i
COc1ccc(CCS(=O)(=O)NCC2CCN(c3ncccn3)CC2)cc1	i	i
CSc1ccccc1NC(=O)c1ccc(=O)n(Cc2cc(C)ccc2C)c1	i	+
Cc1ccc(S(=O)(=O)N2CCc3ccc(NC(=O)C4Oc5ccccc5OC4C)cc3C2)cc1 (stereo not given)	i	i
COc1ccc(CN2C(=O)C3(OCCCO3)c3ccccc32)cc1OC	.	i
O=C(NCCc1ccsc1)C1(c2ccc(Cl)cc2)CCCC1	i	+
CCc1cccc2sc(N3CCN(C(=O)CS(=O)(=O)Cc4ccccc4)CC3)nc12	i	i
O=C(NCc1ccc2c(c1)OCO2)C(=O)NCC1CCN(C(=O)c2ccncc2)CC1	i	+
COc1ccc(S(=O)(=O)NCC(c2ccsc2)N(C)C)cc1Cl (stereo not given)	i	i
CSc1ccccc1NC(=O)C(=O)NCC1CCN(C)CC1	i	i
SMILES	GIRK2 activator	GluA2 TARP mod
COCCN(CCOC)S(=O)(=O)CCNC(=O)c1ccccc1	.	i
Cc1nc2ccccn2c1C(=O)NCC(C)(O)c1ccc2c(c1)OCO2 (stereo not given)	i	i
CSc1cccc(NC(=O)NCCNc2cc(-n3nc(C)cc3C)ncn2)c1	i	i
COc1ccc(SCCC(=O)Nc2ccc3c(c2)C(=O)NC3=O)cc1	i	+
CC(C)c1nnc(C2CCN(S(=O)(=O)c3ccc4c(c3)CCCC4)CC2)o1	i	+
O=C(Nc1ccc(OC(F)(F)F)cc1)c1ccc(S(=O)(=O)NCc2cccs2)o1	i	+
CN(Cc1ccco1)S(=O)(=O)c1ccc(C(=O)Nc2sc3c(c2C#N)CCC3)cc1	.	i
Cc1nccn1CC1CCN(S(=O)(=O)c2cccs2)CC1	i	i
O=S(=O)(CCCOc1ccc(F)cc1)NC1CCN(Cc2ccccc2)CC1	i	+
CC(C)c1ccc(NC(=O)c2sccc2N(C)S(=O)(=O)c2ccccc2)cc1	i	+!
CCOC(=O)N1CCc2c(sc(NC(=O)CSc3ccc(OC)cc3)c2C(=O)OC)C1	.	i
Cc1ccc(C(CNC(=O)c2ccccc2C)N2CCOCC2)cc1 (stereo not given)	i	+
CSc1ccccc1CN1CCC(CNC(=O)c2cnc3ccccc3n2)CC1	i	i
CC1=NN(c2ccccc2)C(=O)C1C(=O)c1cccc(F)c1 (stereo not given)	i	+
O=C(Nc1ccc(CC(=O)N2CCC(O)CC2)cc1)Nc1ccc(C(F)(F)F)cc1	i	.
CC1=C(C(=O)Nc2cc(C(F)(F)F)ccc2Cl)C(c2ccc(C)cc2)C2=C(CCCC2=O)N1 (stereo not given)	.	+
CC(C)S(=O)(=O)c1ccc(C(=O)Nc2nc3ccc(Br)cc3s2)cc1	.	+
O=C(Nc1ccc2cn[nH]c2c1)c1ccc2nc[nH]c2c1	i	i
COc1cccc(COc2coc(C(=O)Nc3ccc(C)c(F)c3)cc2=O)c1	i	i

Bioassay records from PubChem BioAssay.
